Holding throughout (assay): NCI-60 one-dose screen, 48 h (100 = growth as untreated, 0 = no growth, -100 = all killed)
One assay relates to HCT-15 colon. The following applies: 10 µM unless noted.
The next assay relates to HT29 colon. The following applies: 10 µM unless noted.
For another assay, the system named is SNB-75 CNS. The following applies: 10 µM.
The subject of a further assay is SNB-19 CNS. The following applies: 10 µM unless noted.
The test system of another assay is U251 CNS. Particulars: 10 µM unless noted.
In a further assay the test system is PC-3 prostate. The following applies: 10 µM unless noted.
Another assay has as its system UACC-62 melanoma. Particulars: 10 µM unless noted.
For the next assay, the system named is LOX IMVI melanoma. Particulars: 10 µM unless noted.
In a further assay the test system is SK-MEL-2 melanoma. Particulars: 10 µM unless noted.
The test system of the next assay is EKVX NSCLC. The following applies: 10 µM unless noted.
The subject of another assay is SN12C renal. Particulars: 10 µM unless noted.
The test system of a further assay is UO-31 renal. The following applies: 10 µM unless noted.
A further assay concerns TK-10 renal. The following applies: 10 µM unless noted.
The subject of the next assay is ACHN renal. Particulars: 10 µM unless noted.
The next assay deals with CAKI-1 renal. The following applies: 10 µM unless noted.
The test system of the next assay is A498 renal. Particulars: 10 µM unless noted.
In the next assay the test system is CCRF-CEM leukemia. Particulars: 10 µM unless noted.
Another assay concerns MOLT-4 leukemia. The following applies: 10 µM unless noted.
The subject of the next assay is SK-MEL-5 melanoma. The following applies: 10 µM unless noted.
Another assay deals with SK-MEL-28 melanoma. The following applies: 10 µM unless noted.

This is part of a sample that, as a whole, favours compounds with a hit. Of some 83,000 tested, about 20% had one in any assay.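 Compound tested at a single concentration for 48 hours in 96-well plates; a percent growth value below 10 was scored as active.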 Values without a mark were called inactive. Calls of active or inactive are those of the source.

The values below come from PubChem BioAssay (NCI).

As for `COc1cc(/C=C/C(=O)c2c(C)nc3ccccc3c2C)ccc1OCCCCOc1cc2c(cc1OC)C(=O)N1CCC[C@H]1C=N2`, the growth in the assay on HCT-15 colon is -79.6% (active); in the assay with HT29 colon, -73.3% (active); in the assay on SNB-75 CNS, -100% (active); with SNB-19 CNS, -90.1% (active); in the assay on U251 CNS it was -97.8% (active); in the assay on PC-3 prostate it was -24.6% (active). Also, the growth was -99.2% (active) with UACC-62 melanoma; -92.2% (active) in the assay with LOX IMVI melanoma; -100% (active) with SK-MEL-2 melanoma; -26% (active) with EKVX NSCLC; -29.6% (active) with SN12C renal; -93.9% (active) with UO-31 renal. Also, the growth with TK-10 renal was -48.4% (active); in the assay on ACHN renal, -80.7% (active); in the assay with CAKI-1 renal, -34.5% (active); in the assay with A498 renal, -84.5% (active); with CCRF-CEM leukemia it was -36.8% (active); with MOLT-4 leukemia it was -44.7% (active).
On to `Cc1cc(N/N=C/c2nc(-c3ccccc3)oc2C)c2cc(Br)ccc2n1`, for which the growth in the assay with HCT-15 colon is 43.6%; in the assay on HT29 colon, 65.6%; in the assay on SNB-19 CNS, 91.2%; in the assay on U251 CNS, 38.5%; with PC-3 prostate, 79.5%; in the assay on SK-MEL-5 melanoma, 103%. Further, the growth in the assay with UACC-62 melanoma is 88.3%; with LOX IMVI melanoma, -31.7% (active); in the assay with SK-MEL-28 melanoma, 26%; in the assay with SK-MEL-2 melanoma it was 106%; in the assay with EKVX NSCLC it was 107%; in the assay on SN12C renal it was 32.3%. Moreover, the growth in the assay on UO-31 renal was 78.1%; in the assay with TK-10 renal, 101%; in the assay with ACHN renal, 89.9%; with CAKI-1 renal, 80%; with A498 renal it was 66.1%; in the assay on CCRF-CEM leukemia, 27.7%.
For the compound `CN(CCCCN(C[C@H]1Cc2ncccc2CN1)[C@H]1CCCc2cccnc21)C1CCC(F)(F)CC1`, the growth in the assay on HCT-15 colon is 70.4%; in the assay on HT29 colon, 82.3%; in the assay on SNB-19 CNS it was 90.5%; in the assay with U251 CNS, 81.6%; in the assay on PC-3 prostate, 83.8%; with SK-MEL-5 melanoma it was 104%. Also, the growth in the assay on UACC-62 melanoma is 98.2%; in the assay with LOX IMVI melanoma it was 93.3%; in the assay with SK-MEL-28 melanoma it was 106%; with SK-MEL-2 melanoma, 94.6%; in the assay with EKVX NSCLC it was 87.4%; in the assay with SN12C renal, 86.1%. Further, the growth is 67.6% with UO-31 renal; 82.4% in the assay with TK-10 renal; 102% with ACHN renal; 73.9% in the assay with CAKI-1 renal; 99.4% in the assay with A498 renal; 88.3% in the assay with CCRF-CEM leukemia.
Take `CN(C)CC(C(=O)c1ccccc1)c1ccccc1` (stereo unspecified): the growth is -37.7% (active) in the assay with HCT-15 colon; -17.4% (active) in the assay on HT29 colon; 84.4% in the assay on SNB-19 CNS; 59.8% with U251 CNS; 38.3% with PC-3 prostate; 64.2% with SK-MEL-5 melanoma. For the same compound, the growth in the assay on UACC-62 melanoma was 34.8%; in the assay with LOX IMVI melanoma it was 3.08% (active); with SK-MEL-28 melanoma it was 61%; in the assay on SK-MEL-2 melanoma, 34.7%; with EKVX NSCLC it was 89.6%; in the assay with SN12C renal it was 31.2%. The growth is 41.3% with UO-31 renal; -20% (active) in the assay with TK-10 renal; -41.5% (active) with ACHN renal; -2.87% (active) in the assay with CAKI-1 renal; 99.7% in the assay on A498 renal.
In the case of `COc1ccncc1S(=O)(=O)NC(=O)Nc1ccc(Cl)c(Cl)c1`, the growth is 101% in the assay on HCT-15 colon; 102% in the assay with HT29 colon; 78.3% with SNB-75 CNS; 96.8% in the assay with SNB-19 CNS; 94.9% in the assay on U251 CNS; 91.9% in the assay with PC-3 prostate. For the same compound, the growth is 120% in the assay on SK-MEL-5 melanoma; 66.7% in the assay on UACC-62 melanoma; 64.9% with LOX IMVI melanoma; 120% in the assay with SK-MEL-28 melanoma; 92.9% in the assay with SK-MEL-2 melanoma; 84.7% in the assay with EKVX NSCLC. The growth in the assay with SN12C renal was 94.5%; in the assay with UO-31 renal, 66.7%; with TK-10 renal it was 113%; with ACHN renal, 85.2%; with CAKI-1 renal it was 84.4%; in the assay on A498 renal, 96.3%. Besides, the figures for the growth in the assay with CCRF-CEM leukemia and in the assay on MOLT-4 leukemia were 81.7% and 83.5%, respectively.
For the compound `CCC(=O)Oc1ccc(/C(=C(/C)Cc2cccc(OC)c2)c2ccc(OCCN(C)C)cc2)cc1`, the growth is 48.2% in the assay with HCT-15 colon; 43.7% in the assay with HT29 colon; 92.6% in the assay on SNB-19 CNS; 71.3% in the assay with U251 CNS; 85.5% in the assay with PC-3 prostate; 92.9% in the assay on SK-MEL-5 melanoma. The growth in the assay on UACC-62 melanoma was 103%; in the assay with LOX IMVI melanoma, 73.4%; in the assay with SK-MEL-28 melanoma, 110%; in the assay with SK-MEL-2 melanoma, 100%; in the assay with EKVX NSCLC, 94.4%; in the assay on SN12C renal, 85.9%. Besides, the growth in the assay on UO-31 renal was 67.4%; with TK-10 renal, 99.4%; with ACHN renal it was 99.5%; in the assay with CAKI-1 renal, 91.3%; with A498 renal, 84.4%; in the assay on CCRF-CEM leukemia it was 42.8%.
In the case of `C=C1C(=O)O[C@H]2[C@H]1CC/C(Cn1cc(CNC(=O)Cc3cn(C(=O)c4ccc(Cl)cc4)c4ccc(OC)cc34)nn1)=C\CC[C@@]1(C)O[C@@H]21`, the growth with HCT-15 colon is 52.3%; in the assay with HT29 colon it was -57.4% (active); in the assay on SNB-19 CNS it was 47%; in the assay on U251 CNS, 14.2%; in the assay with PC-3 prostate it was 7.48% (active); with SK-MEL-5 melanoma it was 48.8%. For the same compound, the growth with UACC-62 melanoma is 8.27% (active); in the assay with LOX IMVI melanoma, -82% (active); with SK-MEL-28 melanoma, -56.9% (active); in the assay on SK-MEL-2 melanoma, 17.1%; with EKVX NSCLC it was 52.6%; in the assay on SN12C renal it was 19.3%. The growth is 30.2% in the assay with UO-31 renal; -46.8% (active) in the assay on TK-10 renal; 15% in the assay with ACHN renal; 67.4% in the assay on CAKI-1 renal; 53.7% with A498 renal; -34% (active) with CCRF-CEM leukemia. Further, in the assay with MOLT-4 leukemia, the growth is -23.5% (active).
Regarding `Nc1nc(Nc2cc(Cl)cc(Cl)c2)nn1S(=O)(=O)c1ccc2ccccc2c1`, the growth in the assay on HCT-15 colon is 59.2%; with HT29 colon, 39.8%; in the assay on SNB-19 CNS, 78%; with U251 CNS, 37.5%; in the assay on PC-3 prostate it was 48.9%; with SK-MEL-5 melanoma, 86.5%. The growth with UACC-62 melanoma was 67%; in the assay with LOX IMVI melanoma, 60.1%; in the assay on SK-MEL-28 melanoma, 84.8%; with SK-MEL-2 melanoma, 79.2%; in the assay with EKVX NSCLC, 53.6%; with SN12C renal, 43.3%. Besides, the growth was 14.7% in the assay on UO-31 renal; 63.5% in the assay on TK-10 renal; 29.2% in the assay with ACHN renal; 64.1% in the assay with CAKI-1 renal; 15.4% in the assay on A498 renal; 57.9% with CCRF-CEM leukemia. Further, in the assay on MOLT-4 leukemia, the growth is 37.6%.
In the case of `CCN(CC)CCC(CNc1c2ccc(Cl)cc2nc2ccc(OC)cc12)c1ccccc1` (stereo unspecified), the growth with HCT-15 colon is -18.4% (active); in the assay with HT29 colon, -36.1% (active); in the assay with SNB-19 CNS it was 5.5% (active); in the assay on U251 CNS, -59.1% (active); in the assay with PC-3 prostate it was 17.6%; in the assay with SK-MEL-5 melanoma it was -97.9% (active). Moreover, the growth in the assay with UACC-62 melanoma is -61.2% (active); with LOX IMVI melanoma, -25.4% (active); in the assay with SK-MEL-28 melanoma, -100% (active); in the assay with SK-MEL-2 melanoma it was -71.2% (active); in the assay on EKVX NSCLC, 52.1%; with SN12C renal, 16.8%. Also, the growth in the assay on UO-31 renal was -95.2% (active); in the assay with TK-10 renal, -11% (active); in the assay on ACHN renal, -95% (active); in the assay on CAKI-1 renal, -40.5% (active); with A498 renal, 88.8%; in the assay with CCRF-CEM leukemia it was 0.732% (active). In the assay on MOLT-4 leukemia, the growth was -7.09% (active).
